Experimental data published in the supplement of paper PMC6555819.

How the values were obtained:
Assay in all cases: PBM binding z-score (relative to random genomic background probes); higher = stronger binding; sequences stand for … in GC…GCGATTGACAGCGTAGAATGAAGG
[1] = system: FXR:RXRa (NR concentration 270 nM, RXRa partner concentration 90 nM)
Procedure, shortened: (§1)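 Ligand-free nuclear receptor dimers were applied to custom Agilent 4×180K protein-binding microarrays whose double-stranded probes carried direct-repeat seeds, single-nucleotide variants, half-site ablations and random human genomic background sequences in 34-nt variable regions. Incubation lasted 1 h. Binding z-scores were computed against the random background probes from regression-normalized fluorescence.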

[2] = system: LXRa:RXRa (NR concentration 270 nM, RXRa partner concentration 90 nM)
Procedure, shortened: as §1

[3] = system: LXRa homodimer (NR concentration 270 nM)
Procedure, shortened: as §1

[4] = system: LXRb:RXRa (NR concentration 270 nM, RXRa partner concentration 90 nM)
Procedure, shortened: as §1

[5] = system: LXRb homodimer (NR concentration 270 nM)
Procedure, shortened: as §1

[6] = system: PPARa:RXRa (NR concentration 270 nM, RXRa partner concentration 90 nM)
Procedure, shortened: as §1

[7] = system: PPARg:RXRa (NR concentration 180 nM, RXRa partner concentration 90 nM)
Procedure, shortened: as §1

[8] = system: PPARg:RXRa 270nM:90nM, anti-RXR (NR concentration 270 nM, RXRa partner concentration 90 nM)
Procedure, shortened: as §1

[9] = system: PPARg:RXRa 30nM:10nM, anti-RXR (NR concentration 30 nM, RXRa partner concentration 10 nM)
Procedure, shortened: as §1

[10] = system: PPARg:RXRa 90nM:30nM, anti-RXR (NR concentration 90 nM, RXRa partner concentration 30 nM)
Procedure, shortened: as §1

[11] = system: PPARg:RXRa DBDmut IVT, anti-RXR (DBD mutation: RXRa K156A/R161A, NR concentration 270 nM, RXRa partner concentration 90 nM)
Procedure, shortened: as §1

[12] = system: PPARg:RXRa IVT, anti-PPARg (NR concentration 270 nM, RXRa partner concentration 90 nM)
Procedure, shortened: as §1

[13] = system: PPARg DBDmut:RXRa IVT, anti-PPARg (DBD mutation: PPARg1 K132A/R137A, NR concentration 270 nM, RXRa partner concentration 90 nM)
Procedure, shortened: as §1

[14] = system: PPARg DBDmut IVT, anti-PPARg (DBD mutation: PPARg1 K132A/R137A, NR concentration 270 nM)
Procedure, shortened: as §1

[15] = system: PPARg homodimer (NR concentration 180 nM)
Procedure, shortened: as §1

[16] = system: PXR:RXRa (NR concentration 270 nM, RXRa partner concentration 90 nM)
Procedure, shortened: as §1

[17] = system: PXR homodimer (NR concentration 270 nM)
Procedure, shortened: as §1

[18] = system: RARa:RXR (NR concentration 270 nM, RXRa partner concentration 90 nM)
Procedure, shortened: as §1

[19] = system: RARa homodimer (NR concentration 270 nM)
Procedure, shortened: as §1

[20] = system: RARb:RXRa (NR concentration 270 nM, RXRa partner concentration 90 nM)
Procedure, shortened: as §1

Row | Sequence | PBM binding z-score [1] | PBM binding z-score [2] | PBM binding z-score [3] | PBM binding z-score [4] | PBM binding z-score [5] | PBM binding z-score [6] | PBM binding z-score [7] | PBM binding z-score [8] | PBM binding z-score [9] | PBM binding z-score [10] | PBM binding z-score [11] | PBM binding z-score [12] | PBM binding z-score [13] | PBM binding z-score [14] | PBM binding z-score [15] | PBM binding z-score [16] | PBM binding z-score [17] | PBM binding z-score [18] | PBM binding z-score [19] | PBM binding z-score [20]
1 | CGAACGAGGGCATGACTTGATAGCAAATGCCGAT | 0.404 | 0.369 | -0.781 | 0.0827 | -0.668 | 1.26 | 1.28 | 0.865 | -0.352 | 0.26 | 2.69 | 1.81 | -0.27 | -0.449 | -0.43 | 0.219 | -0.361 | 0.614 | -0.682 | 2.01
2 | CCGACTTGGGCATAAGGTTACCATAAGCCAGCCC | 0.141 | 1.54 | -0.195 | 0.516 | -1.29 | 0.631 | 0.738 | 0.712 | -0.372 | 0.427 | -0.117 | -0.425 | -0.991 | -1.38 | 0.34 | 0.211 | -0.364 | 0.822 | -0.32 | 0.922
3 | GCTTACGGGTCAAAGGTTATAGCCTGAATAGAAT | 7.79 | 5.8 | 0.763 | 5.69 | 0.503 | 6.88 | 11.5 | 9.6 | 10.2 | 11.3 | 4.87 | 6.32 | 0.778 | 1.43 | 7.84 | 6.26 | 0.103 | 8.66 | -0.0748 | 4.65
